The results in this text go back to PubChem BioAssay AID624300 (Southern Research Specialized Biocontainment Screening …, 2012).

About 360 (15%) of roughly 2,400 compounds were called active.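 The calls were made as follows: active = viability falls under 70% at one or more tested concentrations, taken as toxicity; inactive = viability stays over 70% at every dose.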 Only a sample is shown. Measured potencies and affinities stand elsewhere.

The nature of this assay: viability loss in HeLa cells – cytotoxicity control for MgcRacGAP inhibitor project, dose response (AID 624300). The following applies: CellTiter-Glo luminescence, 24 h; series mostly up to 100 µM. (In general: ATP-based viability assays read luminescence as a measure of living cells.)
Regarding `CC(C)(C)NC(=S)Nc1ccc(Nc2ccccc2)cc1`, the call was inactive.

Turning to `Oc1ccc(Cl)cc1C=Nc1ccc2c3c(cccc13)CC2`, the call was inactive. As for `CC(=O)N1CCN(c2ccc(NCc3ccc4c(c3)OCO4)cc2)CC1`, the compound was called inactive.

Take `O=C(Nc1ccc(O)cc1)c1ccc2c(c1)C(=O)N(Cc1ccccc1)C2=O`: the compound was called inactive. Take `Nc1c(/C=C2/C=CC(=O)C(O)=C2)c(=O)nc2sc(CC(=O)N3CCOCC3)nn12`: the compound was called inactive. In the case of `Cc1ccc(-c2csc3n[nH]c(=S)n23)cc1` it was “inactive”; in that of `COc1cc(/C=C/C(=O)OCC(=O)Nc2cc(S(=O)(=O)N3CCCCC3)ccc2C)ccc1O`, “inactive”. In the case of `COc1cc(/C=c2\sc3n(c2=O)CCCN=3)ccc1O` it was “inactive”; in that of `COc1cc(/C=C2\SC(N)=NC2=O)cc(Cl)c1O`, “inactive”. Turning to `COc1cc(/C=C2\SC(c3ccc(C)cc3)=NC2=O)cc(OC)c1O`, the compound was classed as inactive. `COc1cc(/C=C2\SC(=S)N(NC(=O)c3cccc(O)c3)C2=O)ccc1O`: the result was inactive.

As for `COc1cc(/C=C2\SC(=S)N(NC(=O)c3ccc(O)cc3)C2=O)ccc1O`, the compound was classed as inactive.

In the case of `COc1cc(C=C2CN(C)C(=O)C2=O)ccc1O`, the call was inactive. For `CNc1nc2c3ccccc3n(C(C)=O)c2s1`, the outcome was inactive.

Consider `COc1ccc(C2NC(=O)C(C#N)=C(S)N2c2ccccc2)cc1OC` (centres undefined), for which the outcome was inactive. On to `CCOCCCNc1nc(=S)[nH]c2cc(OC)c(OC)cc12`, for which the compound was classed as inactive. In the case of `COc1ccc(CN(C)CCc2ccccn2)c(OC)c1OC` it was “inactive”. As for `CN(C)c1ncnc2c1NC1=C(S2)C(=NCCCC(=O)O)CC(C)(C)C1`, the compound was classed as inactive.

In the case of `O=C(N/N=C/c1ccc(O)cc1)c1csc2ccccc12`, the result was inactive. As for `COc1cc(/C=N/NC(=O)CCc2n[nH]c(=O)[nH]c2=O)ccc1O`, the entry is “inactive”; as for `CN1CCN(CCOCCOc2ccc(Br)cc2Cl)CC1`, “inactive”; as for `Clc1cc(Br)ccc1OCCOCCN1CCCC1`, “inactive”. As to `CCCCn1c(=S)[nH]c2c(=O)n(C)c(=O)n(C)c21`, the call was inactive. As for `O=[N+]([O-])/C(C=Nc1ccccc1O)=C\Nc1ccccc1O`, the entry is “inactive”; as for `CN(Cc1ccccc1)C(=O)C1CCCN(Cc2ccc(Cl)cc2)C1` (centres undefined), “inactive”; as for `COc1cc(/C=N/NC(=O)c2ccccc2NS(=O)(=O)c2cccs2)ccc1O`, “inactive”. Regarding `CCOc1cc(/C=C2\C(=O)N(Cc3ccco3)C(C)=C2C(=O)OC)ccc1O`, the compound was classed as inactive. For `COC(=O)C1=C(C)N(Cc2ccco2)C(=O)C1`, the result was inactive. Take `Oc1ccc(Br)cc1C=Nc1ccc2c3c(cccc13)CC2`: the compound was classed as inactive.

For `C#CCOCCOCCOCCNc1nc(N2CCN(C(=O)C([C@@H](C)O)n3cc([C@@H](N)CCCCN)nn3)CC2)nc(N2CCN(C(=O)[C@H](CCCN=C(N)N)n3cc(C(N)[C@@H](C)CC)nn3)CC2)n1` (some centres undefined), the compound was called inactive. In the case of `CCC(CC)N1CCN(C(=O)c2cccc(Cl)c2)CC1` it was “inactive”; in that of `COc1cc(/C(C)=N/N2CCN(c3ccccc3OC)CC2)ccc1O`, “inactive”.

`CN(C)C(=S)N=c1ssc(=S)n1Cc1cccnc1`: the result was inactive. Consider `COc1cc(/C=N/n2c(-c3cc(C)[nH]n3)n[nH]c2=S)cc(OC)c1OC`, for which the call was inactive.

Consider `COc1c(-c2ccc(O)c(O)c2)oc2cc(O)cc(O)c2c1=O`, for which the call was inactive. On to `O=c1oc(-c2ccc(O)c(O)c2)cc2cccc(O)c12`, for which the compound was classed as inactive. For `CCOC(=O)c1[nH]c2ccccc2c1NC(=S)Nc1cc(C)ccc1C`, the result was inactive. On to `O=C(CN1CCN(c2ccc(O)cc2)CC1)Nc1ccccc1C(=O)NCCc1ccccc1`, for which the compound was called inactive. In the case of `S=c1[nH]nc(-c2ccco2)n1/N=C/c1ccc(Cl)cc1` it was “inactive”; in that of `COc1cc2c(cc1OC)C1(CCCC1)C(N)=C2C#N`, “inactive”; in that of `Oc1cc(O)cc(-c2cc3ccc(O)cc3o2)c1`, “inactive”. Regarding `COc1ccc(NC2CCCN(C(=O)C3=NNC(=O)CC3)C2)cc1` (centres undefined), the compound was called inactive. For `N#Cc1ccccc1OCCCN1CCC(Cc2ccccc2)CC1`, the compound was called inactive. In the case of `Cc1nnc(N=c2ssnc2Cl)o1` it was “inactive”. Consider `COc1cc(C(C)=NNC(=O)c2ccncc2)ccc1O`, for which the result was inactive. As to `CCCn1c(=O)c2ccccc2n2c(SCCNCCO)nnc12`, the outcome was inactive. With `Cc1ccc(NCc2ccccc2O)cc1C`, the result was inactive. Regarding `O=C1OCC/C1=C\c1ccc(O)cc1`, the compound was classed as inactive.

Take `COc1cc(/C=N/NC(=O)/C(=C/c2ccccc2)CCO)ccc1O`: the compound was classed as inactive. As for `CCN(CC)CCOC(=O)c1ccc(N/C=C(/C#N)c2nc(-c3ccc4c(c3)OCO4)cs2)cc1`, the compound was classed as inactive. On to `COc1ccc(-c2cc(C(=O)Nc3ccc(O)cc3)c3ccccc3n2)cc1OC`, for which the result was inactive. On to `Cc1cc(NC(=O)c2sc3ccccc3c2O)no1`, for which the compound was classed as inactive. Take `COc1cccc(C(=O)N2CCN(C3CCN(Cc4ccccc4)CC3)CC2)c1OC`: the compound was classed as inactive. `CCN(CC)c1ccc(NC(=O)CN2CCN(c3ccccn3)CC2)cc1`: the result was inactive. As to `O=C(/C(=C/c1cccnc1)n1ccnc1)c1ccc(Cl)cc1Cl`, the compound was called inactive. `COc1cc(/C=N\NC(=O)C2CC3C=CC2C3)ccc1O` (centres undefined): the compound was called inactive. Turning to `COc1cc(/C=N/NC(=S)NCCN2CCOCC2)ccc1O`, the result was inactive. As to `COc1cc(/C=N/NC(=O)CC(=O)NC2CCCCC2)ccc1O`, the call was inactive. Consider `CCOc1cc(C=NNC(=O)CCCC(=O)NN=Cc2ccc(O)c(OCC)c2)ccc1O`, for which the result was inactive. `CCOc1cc(/C=N/NC(=O)C(OC)c2ccccc2)ccc1O` (centres undefined): the outcome was inactive. Regarding `CCOc1cc(/C=N/NC(=O)C2CCCC2)ccc1O`, the compound was called inactive. For `O=C(N/N=C/c1ccc(O)cc1)NC12CC3CC(CC(C3)C1)C2`, the compound was classed as inactive. Regarding `CCOc1cc(/C=N/NC(=O)c2cc(C3CC3)[nH]n2)ccc1O`, the result was inactive. As to `CSc1nc(O)c(/C=C2\C=Nc3ccccc32)[nH]1`, the compound was classed as inactive. As for `COc1ccc(NC2CCCN(C(=O)c3ccc(C)c(N4CCNC4=O)c3)C2)cc1` (centres undefined), the entry is “inactive”. Take `CCOCCCNCC(=O)NCC1CCCCC1`: the compound was classed as inactive. As for `COc1cc(NC(=O)COC(=O)/C=C/c2ccc(O)c(OC)c2)cc(OC)c1`, the entry is “inactive”; as for `Nc1ccc(N2CCN(c3ccccc3)CC2)c(F)c1`, “inactive”; as for `O=C1CSC(=S)N1Nc1ccccc1`, “inactive”. Take `Nc1ccc(N=Nc2ccc(O)cc2)c(N)n1`: the result was inactive. `Cc1ccc(N2C(S)=C(C#N)C(=O)NC23CCCCC3)cc1`: the compound was called inactive. With `Cc1cccc(-n2c(=O)c3ccccc3n3c(=S)[nH]nc23)c1C`, the outcome was inactive. As for `OCCN1CCN(CC(O)COC(c2ccc(F)cc2)c2ccc(F)cc2)CC1` (centres undefined), the entry is “inactive”; as for `COc1ccc(OCC(O)CN2CCCC2)cc1` (centres undefined), “inactive”.
